The results in this text go back to PubChem BioAssay AID1851 (National Center for Advancing Translational Sciences (NCATS), 2009).

Each structure is given as a SMILES string. Hit rate of the full screen: of about 16,000 compounds, about 5,800 (36%) were called active. About 23% were inconclusive and are not listed. The list shows a part of the results. Values without a mark were called inactive. Calls follow the shape of the dose curve; as a rule, active = well fitted curve in the direction sought with a large enough effect; inconclusive = small, poorly fitted or top-dose-only effect, or effect the other way; inactive = no such curve, though single readings can be large or run the other way.

As a reminder, the AC50 is the concentration giving half of the maximal activity seen.
% is scaled to controls: 0 for no effect and ±100 for the full control effect.

The target of the experiment is Cytochrome P450 2C19 (Homo sapiens) (UniProt P33261). Briefly: Cytochrome panel assay with activity outcomes. The note with it: recombinant CYP, pro-luciferin dealkylation, luminescence, p450-cyp2c19; series mostly up to 57.1 µM; activity, negative = inhibition: at the top concentration.
Chain of Cytochrome P450 2C19 (Homo sapiens) (P33261 whole entry, looked up): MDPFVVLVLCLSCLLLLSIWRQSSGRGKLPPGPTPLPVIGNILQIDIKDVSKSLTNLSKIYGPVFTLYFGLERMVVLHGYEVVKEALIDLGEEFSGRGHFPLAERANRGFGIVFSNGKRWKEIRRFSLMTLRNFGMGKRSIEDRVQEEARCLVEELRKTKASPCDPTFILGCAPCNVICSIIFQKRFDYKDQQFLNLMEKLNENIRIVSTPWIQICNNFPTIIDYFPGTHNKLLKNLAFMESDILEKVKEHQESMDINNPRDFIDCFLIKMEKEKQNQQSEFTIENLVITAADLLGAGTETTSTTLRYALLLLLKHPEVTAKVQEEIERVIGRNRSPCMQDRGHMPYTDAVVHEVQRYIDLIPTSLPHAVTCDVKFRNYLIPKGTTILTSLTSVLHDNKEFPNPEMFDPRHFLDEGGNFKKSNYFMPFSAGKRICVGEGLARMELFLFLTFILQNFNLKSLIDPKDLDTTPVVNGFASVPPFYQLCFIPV
As for `COc1ccc(C)cc1NC(=O)CN1CCN(S(=O)(=O)c2ccc(F)cc2)CC1`, the AC50 was 2.82 µM (active).

For the compound `CC1(C)Cc2c(C#N)c(SCc3ccccc3)nc(N3CCOCC3)c2CO1`, the AC50 is 8.91 µM (active).

Turning to `CCCC[C@@H]1C[C@H]1C(NC(=O)c1ccco1)c1ccc(-c2ccccc2)cc1` (some centres not stated), the AC50 was 25.1 µM (active). Regarding `O=c1c(-c2ccccc2)c(O)c2cccc3c2n1CCC3`, the “activity, negative = inhibition” value was -6.66%. Still for that read-out and setting: as for `N#Cc1cccc(-c2nc(NCc3cccs3)c3ccccc3n2)c1`, the figure is -23.1%. For `COc1ccccc1NC(=S)NC(=O)c1ccc(-c2ccc(Cl)cc2)o1`, the AC50 is 8.91 µM (active).

Consider `CCCCCCCCn1cc(C(C)=O)c(=O)[nH]c1=O`, for which the AC50 is 17.8 µM (active). On the same count and under the same terms, the value for `COc1ccccc1C1CC(c2c(-c3ccccc3)c3cc(Cl)ccc3[nH]c2=O)=NN1S(C)(=O)=O` (configuration not stated) was 3.16 µM (active); that for `CNc1cc(CSC)nc(SCc2ccc(Cl)c(Cl)c2)n1` was 0.794 µM (active). Take `Cc1nnc(SCc2nc(N)nc(Nc3ccccc3)n2)s1`: the concentration at half-maximal activity (AC50) is 14.1 µM (active). For `O=C1c2ccccc2-c2ccc(NC(=O)[C@H]3CCCC[C@@H]3C(=O)O)cc21`, the “activity, negative = inhibition” value was -17.3% [at 11.4 µM]. As for `CN(C)c1ccc(-c2ccc3ncnc(N(C)C)c3c2)cc1`, the “activity, negative = inhibition” value was -40.3%. For the compound `CNC(=O)[C@H](C)[C@H]1C[C@]1(C)[C@H](NC(=O)OCc1ccccc1)c1ccccc1`, the AC50 is 1 µM (active). With `CS(=O)(=O)c1cnc2c(-c3ccc(F)cc3)cnn2c1N`, the “activity, negative = inhibition” value is -15.9%. Take `Clc1ccc(CC[C@H](Cn2ccnc2)Sc2c(Cl)cccc2Cl)cc1`: the AC50 is 0.00251 µM (active). The same measure, in the same setting: as for `O=C(CSc1nnc(COc2ccccc2)n1-c1ccccc1)c1ccccc1`, the figure is 3.98 µM (active). In the case of `CCOC(=O)N1CCN(c2c(-c3ccccc3)c3cc(Cl)ccc3[nH]c2=O)CC1`, the AC50 is 3.16 µM (active). Consider `CC(=O)NC1=NC(=O)C(C)S1` (configuration not stated), for which the “activity, negative = inhibition” value was 17.4%.

Take `Cc1ccccc1OCC(=O)Nc1ccc(N2CCN(C(=O)C(C)C)CC2)c(Cl)c1`: the AC50 is 8.91 µM (active). As for `Cc1cc(O)c(-c2cc(O)c(C)cc2O)cc1O`, the AC50 was 0.794 µM (active). Still for that read-out and setting: as for `Brc1ccc(-c2csc(N3CCC(c4ccccc4)C3)n2)cc1` (configuration not stated), the figure is 10 µM (active); as for `Cc1c(Cl)cccc1NC(=O)CN1CCC(C(O)(c2ccccc2)c2ccccc2)CC1`, 11.2 µM (active); as for `CN(CCc1ccccn1)Cc1ccc(Cl)cc1Cl`, 0.447 µM (active).

`O=C(c1cnccn1)N1CCC[C@@]2(CCN(c3ccccn3)C2)C1`: the “activity, negative = inhibition” value was 7.86%. `C/C(=N\NC(=O)CSCc1ccc(Cl)cc1)c1ccc2c(c1)OCCO2`: the concentration at half-maximal activity (AC50) was 1.26 µM (active).

For `CCc1ccccc1NC(=S)NCc1ccc2c(c1)OCO2`, the AC50 was 1.26 µM (active).

As to `c1ccc(CNc2ccnc(-c3ccoc3)n2)cc1`, the AC50 is 3.98 µM (active). On the same count and under the same terms, the value for `O=C1C2C3c4ccccc4C(c4ccccc43)C2C(=O)N1c1nc(-c2ccccc2)cs1` (configuration not stated) was 1.78 µM (active).

Regarding `O=C(Nc1ccccc1[N+](=O)[O-])C1C(c2ccccc2)=C1c1ccccc1`, the AC50 is 2.51 µM (active). Still for that read-out and setting: the value for `O=C(NCCCn1ccnc1)c1ccc(Br)c(S(=O)(=O)N2CCOCC2)c1` was 17.8 µM (active); that for `C[C@@](N)(C(=O)O)c1ccc(P(=O)(O)O)cc1` was “inactive”. With `Cn1c(=O)c2[nH]c(/N=N\N3CCN(CCO)CC3)nc2n(C)c1=O`, the “activity, negative = inhibition” value was 7.88% [at 11.4 µM]. Still for that read-out and setting: as for `C=CC[C@@H]1C=C[C@@H](O/N=C\[C@@H](OC)[C@H](C)/C=C\CC(=O)OC)[C@@H](CO)O1`, the figure is -6.92% [at 11.4 µM]. Turning to `O=c1c(-c2ccc(F)cc2)nc2cncnc2n1-c1ccccc1`, the “activity, negative = inhibition” value was -41.3%. Turning to `O=c1c2ccccc2c(-c2ccccc2)nn1Cc1ccc(Cl)cc1`, the AC50 is 1.12 µM (active). For `CCOC(=O)c1cc(-c2ccccc2)sc1NC(=O)C(C)(C)C`, the “activity, negative = inhibition” value is 0.519%. For the compound `COc1ccc([C@@H]2Sc3ccccc3N(CCN(C)C)C(=O)[C@@H]2OC(C)=O)cc1`, the “activity, negative = inhibition” value was 11.9%. In the case of `CCCCC1(C)Nc2ccccc2-c2nc3ccccc3n21` (configuration not stated), the AC50 is 0.708 µM (active). For the compound `O=C(NC1CCCCC1)C1CC=CCC1C(=O)OCC(Cl)=C(Cl)Cl` (configuration not stated), the AC50 is 10 µM (active). Still for that read-out and setting: as for `O=C(Nc1nnc(C2CC2)s1)C1Cc2ccccc2CN1S(=O)(=O)c1ccccc1F` (configuration not stated), the figure is 0.0282 µM (active). In the case of `O=C1c2cccnc2C(O)N1C1CCCCC1` (configuration not stated), the “activity, negative = inhibition” value is -28.3%.

Regarding `COc1cccc(NC(=O)C2c3cc(OC)c(OC)cc3C(=O)N(C)C2c2cccnc2)c1` (configuration not stated), the “activity, negative = inhibition” value is -18.3%. Consider `CN(C)CCCn1cc(C2=C(c3c[nH]c4ccccc34)C(=O)NC2=O)c2ccccc21`, for which the “activity, negative = inhibition” value was -39.8%.

In the case of `Cc1cccc(NS(=O)(=O)c2c(C)n[nH]c2C)c1`, the AC50 was 7.08 µM (active). Turning to `Cn1cccc1C(=O)N1CCC2(CC1)CCN(c1ccccn1)CC2`, the “activity, negative = inhibition” value is -35.1%. Regarding `CN1CCN(c2ncnc3ccc(-c4ccccc4C#N)cc23)CC1`, the “activity, negative = inhibition” value is -12.2%. In the case of `CC(=O)OC[C@@H]1O[C@H](CCO/N=C(\C)CCN2CCCc3nc(C)c(C)cc32)C=C[C@@H]1OC(C)=O`, the “activity, negative = inhibition” value is 38.8% [at 11.4 µM].
